# Measured values: PubChem BioAssay (EPA / NIEHS)
# Inconclusive results are not listed. Active and inactive are the calls of the source. The calls were made as follows: active = hit-call score of the fitted dose curve at least 0.9, where 1 is the maximum; inconclusive = response in the unintended direction; inactive = score below 0.9.
# Read-out: Cytochrome P450 2B6 (Homo sapiens) (UniProt P20813)
# Experiment: CLD_CYP2B6_48hr: CellzDirect (CLD) Gene Expression Assay for xenobiotic metabolism (CYP2B6) at 48 hours (AID 2283699);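 also: actives raise transcript level above DMSO so potency reflects induction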
# Procedure: CLD_48hr is a cell-based, multiplexed-readout assay that uses hepatocyte, a human liver primary cell, with measurements taken at 48 hours after chemical dosing in a 96-well plate.CLD_CYP2B6_48hr is one of 16 assay component(s) measured or calculated from the CLD_48hr assay. It is designed to make measurements of mRNA induction, a form of inducible reporter, as detected with chemiluminescence signals by Quantitative Nuclease Protection Assay (qNPA) technology.Data from the assay component CLD_CYP2B6_48hr was analyzed at the endpoint, CLD_CYP2B6_48hr, in the positive analysis fitting direction relative to DMSO as the negative control and baseline of activity. Using a type of inducible reporter, gain-of-signal activity can be used to understand changes in the reporter gene as they relate to the gene CYP2B6. Furthermore, this assay endpoint can be referred to as a primary readout. To generalize the intended target to other relatable targets, this assay endpoint is annotated to the cyp intended target family, where subfamily is xenobiotic metabolism.
# Human hepatocyte cultures were treated daily for two consecutive days with fresh dosing solutions containing appropriate concentrations of the 320 ToxCast chemicals (chemical identities were blinded to CellzDirect and other ToxCast collaborators), vehicle control (0.2% DMSO), and positive control inducers as summarized in Table 1. Due to the large number of treatment groups and chemicals examined, the ToxCast chemicals were divided into two groups (spanning two independent cultures of hepatocytes from separate donor preparations (Hu778: ToxCast plates 1 and 2; Hu776: ToxCast plates 3 and 4). Each preparation of human hepatocyte cultures was treated with respective vehicle control, medium only control, set of six positive controls/reference chemicals for the five hepatic receptor pathways, and a subset of eight of the ToxCast chemicals (indoxacarb, pyrithiobac-sodium, norflurazon, cyhalofop-butyl, methomyl, thiram, acetochlor, and propiconazole). These replicate data, coupled with internal replicates designed within the blinded ToxCast chemical library, provided additional data to evaluate interindividual differences between hepatocyte preparations and their potential impact on chemical profiles.Cell morphology and integrity were evaluated using phase-contrast microscopy as an indicator of hepatocyte cell health (Tyson & Green, 1987). Cultures for each treatment group (i.e., media, vehicle [0.2% DMSO], positive control inducers [multiple concentrations], and the ToxCast chemicals [multiple concentrations]) were observed and cell morphology was assessed relative to vehicle control cultures at each harvest time point (0, 6, 24, or 48 h). […] Images were evaluated at the conclusion of the study to assess changes in cell integrity and account for the effects of chemical exposure on uncharacteristic changes in concentration-dependent gene expression profiles. The results from these determinations of apparent cytotoxicity were annotated (yes/no) alongside the corresponding qNPA data for reference.At the conclusion of each treatment period, hepatocyte cultures (96-well) were washed with 1 volume of HBSS, lysed by addition of 25 ul ArrayPlate lysis buffer (HTG, Tucson, AZ), and 70 ul/well of Denaturation Oil, denatured by incubation at 95C for 10 min, and frozen at approximately -70C until analysis by nuclease protection assay (qNPA) (Roberts et al., 2007). For qNPA analysis, cell lysates were thawed at 50C for approximately 30 min, qNPA probes were added, and samples were incubated at 95C for 10 min to begin the detection process by denaturing the target RNA, dissociating the duplexes and secondary structure hybridization. At the conclusion of the hybridization period, S1 nuclease reagent was added to each sample to digest all nonprotected nucleotides at 50C for 60-90 min. […]
Compound,AC50,outcome
C[Si](Cn1cncn1)(c1ccc(F)cc1)c1ccc(F)cc1,0.051 µM (active),
CCCSP(=O)(OCC)SCCC,3.82 µM (active),
CCC(CC)Nc1c([N+](=O)[O-])cc(C)c(C)c1[N+](=O)[O-],6.23 µM (active),
CCCCOC(=O)[C@@H](C)Oc1ccc(Oc2ccc(C#N)cc2F)cc1,,inactive
CCc1cccc(CC)c1N(COC)C(=O)CCl,3.01 µM (active),
CC(C)N(C(=O)SCC(Cl)=C(Cl)Cl)C(C)C,3.91 µM (active),
CSc1nc(NC(C)C)nc(NC(C)C)n1,3.24 µM (active),
CC(C)=CC1C(C(=O)OCN2C(=O)C3=C(CCCC3)C2=O)C1(C)C (stereo not given),6.64 µM (active),
COc1ccc(C(=CC(=O)N2CCOCC2)c2ccc(Cl)cc2)cc1OC,3.59 µM (active),
O=[N+]([O-])c1cc(C(F)(F)F)c(Cl)c([N+](=O)[O-])c1Nc1ncc(C(F)(F)F)cc1Cl,,inactive
CCOP(=S)(OCC)OC(Cl)C(Cl)(Cl)Cl (stereo not given),0.0135 µM (active),
CNC(=O)Oc1cccc2c1OC(C)(C)O2,3.08 µM (active),
CCOP(=O)(OCC)Oc1cc(C)nc(C(C)C)n1,5.53 µM (active),
COc1cc(OC)nc(Sc2cccc(Cl)c2C(=O)O)n1,,inactive
CN(C)NC(=O)CCC(=O)O,,inactive
CCOP(=O)(SC(C)CC)N1CCSC1=O (stereo not given),2.05 µM (active),
CC(C1CC1)C(O)(Cn1cncn1)c1ccc(Cl)cc1 (stereo not given),2.42 µM (active),
C#CCC1=C(C)C(OC(=O)C2C(C=C(C)C)C2(C)C)CC1=O (stereo not given),4.91 µM (active),
CSc1nnc(C(C)(C)C)c(=O)n1N,20 µM (active),
CCCCOC(=O)c1ccccc1C(=O)O,,inactive

Compound,AC50,outcome
CCOP(=S)(OCC)Oc1ccc([N+](=O)[O-])cc1,1.13 µM (active),
CCc1cccc(C)c1N(C(=O)CCl)C(C)COC (stereo not given),0.969 µM (active),
CCC(=NOC/C=C/Cl)C1=C(O)CC(C2CCOCC2)CC1=O (stereo not given),,inactive
C[N+]1(C)CCCCC1,,inactive
CC(COc1ccc(Oc2ccccc2)cc1)Oc1ccccn1 (stereo not given),3.53 µM (active),
CCNc1nc(Cl)nc(NC(C)(C)C#N)n1,3.45 µM (active),
CCCSP(=O)(OCC)Oc1ccc(Br)cc1Cl (stereo not given),3.63 µM (active),
CC(=NC#N)N(C)Cc1ccc(Cl)nc1,,inactive
CCC(=O)Nc1ccc(Cl)c(Cl)c1,0.92 µM (active),
COc1cccc(C(=O)NN(C(=O)c2cc(C)cc(C)c2)C(C)(C)C)c1C,,inactive
FC(F)C(F)(F)OCC(Cn1cncn1)c1ccc(Cl)cc1Cl (stereo not given),0.321 µM (active),
C#CC(C)(C)NC(=O)c1cc(Cl)cc(Cl)c1,3.69 µM (active),
CSC1=N[C@@](C)(c2ccccc2)C(=O)N1Nc1ccccc1,1.16 µM (active),
CCOP(=S)(Oc1cnc(C(C)(C)C)nc1)OC(C)C (stereo not given),0.427 µM (active),
C=C(C)[C@H]1Cc2c(ccc3c2O[C@@H]2COc4cc(OC)c(OC)cc4[C@@H]2C3=O)O1,,inactive
CCCCN(CC)c1c([N+](=O)[O-])cc(C(F)(F)F)cc1[N+](=O)[O-],4.17 µM (active),
CCCOCC(=Nc1ccc(Cl)cc1C(F)(F)F)n1ccnc1,,inactive
CN(C)C(=O)Nc1cccc(C(F)(F)F)c1,3.69 µM (active),
CNc1cnn(-c2cccc(C(F)(F)F)c2)c(=O)c1Cl,3.19 µM (active),
CCCOc1nn(C(=O)NS(=O)(=O)c2ccccc2C(=O)OC)c(=O)n1C,,inactive
